High-throughput results (PubChem)
GDH-TPI counter-1: counter-screen for M. tuberculosis FBA inhibitors: GDH-TPI coupled enzymes; GDH-TPI coupled enzyme counterscreen, NADH absorbance; inhibition, % at 4.8 µM; hit rate 1.2% among 360,000; AID 588335; in the data active = inhibition above about 30%
UGM FP inh: blocks M. tuberculosis UGM enzyme; inhibition, % at 10 µM; hit rate 0.06% among 320,000; purified UGM, fluorescence polarization probe displacement; AID 504406; P9WIQ1; in the data active = inhibition above about 10%, passing the limit was not always enough
FadD28 FP inh: blocks FadD28 binding to the bisubstrate probe; hit rate 0.22% among 360,000; fluorescence polarization; AID 588549; inhibition, % at 12.5 µM; in the data active = inhibition above about 8.5%, passing the limit was not always enough
Mtb hypoxia inh: Mtb hypoxia fluorescent reporter inhibition; M. tuberculosis hypoxia-regulated fluorescent reporter, fluorescence; fluorescence inhibition, % (no concentration beside the values); hit rate 0.1% among 300,000; AID 1159583; in the data active = fluorescence inhibition mostly above about 23%, no sharp cut-off; inactive = mostly below about 17%
Rv3671c protease: inhibits the M. tuberculosis serine protease Rv3671c; inhibition, % at 5.96 µM; hit rate 0.048% among 320,000; P9WHR9; AID 2606; in the data active = inhibition above about 38%;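 also: extracellular domain of Rv3671c used as enzyme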
Mtb FBA inh: inhibitors of M. tuberculosis fructose-bisphosphate aldolase; purified M. tuberculosis FBA, fluorescence read-out; AID 588726; hit rate 2.3% among 360,000; inhibition, % at 1 µM
Target sequence (P9WQA3 whole entry, looked up): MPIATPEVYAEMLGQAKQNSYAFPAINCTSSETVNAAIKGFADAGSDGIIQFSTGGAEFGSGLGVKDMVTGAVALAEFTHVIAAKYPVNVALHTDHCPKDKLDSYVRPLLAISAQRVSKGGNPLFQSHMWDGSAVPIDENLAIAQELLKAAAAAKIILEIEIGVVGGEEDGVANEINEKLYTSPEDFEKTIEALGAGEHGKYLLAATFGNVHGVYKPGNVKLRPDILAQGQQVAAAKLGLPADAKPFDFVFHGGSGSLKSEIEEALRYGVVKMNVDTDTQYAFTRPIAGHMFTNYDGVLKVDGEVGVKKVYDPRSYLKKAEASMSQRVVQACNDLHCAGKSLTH
Mtb FBA inh conf: Mtb FBA inhibition, confirmed; shares compounds with Mtb FBA inh; purified M. tuberculosis FBA, fluorescence read-out; inhibition, % at 1 µM; hit rate 78% among 5,600; AID 651616
GDH-TPI counter-2: counter-screen for M. tuberculosis FBA inhibitors: GDH-TPI coupled enzyme inhibition | GDH-TPI coupled enzyme counterscreen, fluorescence | AID 652141 | inhibition, % at 1 µM | hit rate 81% among 5,600 | shares compounds with Mtb FBA inh; in the data active = inhibition above about 10%
GDH-TPI DR: counter-screen for M. tuberculosis FBA inhibitors: GDH-TPI dose response; shares compounds with Mtb FBA inh; GDH-TPI coupled enzyme assay, fluorescence, artifact counterscreen; IC50, µM; hit rate 79% among 170; AID 652145; call rule not given here
Hits are given with their value. An excerpt weighted towards active compounds, which were near 3.5% of everything screened. Rule as the data show it, unless noted: active = inhibition above about 27%; inactive = the rest.

Screening COc1ccc(NS(=O)(=O)c2cccc(C(=O)NN=Cc3ccc(OC)cc3OC)c2)cc1 returned GDH-TPI counter-1 inactive, UGM FP inh inactive, FadD28 FP inh inactive, Mtb hypoxia inh inactive, Rv3671c protease inactive and Mtb FBA inh inactive.
For c1ccc(Oc2ccc(-c3ccnc4nc(N5CCOCC5)nn34)cc2)cc1 the results were GDH-TPI counter-1 inactive, UGM FP inh inactive, FadD28 FP inh inactive, Mtb hypoxia inh inactive, Rv3671c protease inactive, Mtb FBA inh 41.7, Mtb FBA inh conf active and GDH-TPI counter-2 active.
Screening COc1ccc(NC(=O)C2(C)Cc3c(-c4ccc5c(c4)OCO5)ccnc3O2)cc1 (centres undefined) returned GDH-TPI counter-1 inactive, FadD28 FP inh inactive, Mtb FBA inh 36.5, Mtb FBA inh conf active and GDH-TPI counter-2 active.
Screening CC(C)NC(=O)Cn1c(SCC(=O)N2CCc3ccccc3C2)nc2ccccc21 returned GDH-TPI counter-1 inactive, UGM FP inh inactive, FadD28 FP inh inactive, Mtb hypoxia inh inactive, Rv3671c protease inactive and Mtb FBA inh inactive.
`COc1ccc(C=NNC(=O)Cn2cnc3ccccc3c2=O)cc1OC` gave Mtb hypoxia inh inactive.
Screening Brc1c(CSc2nc3ccccc3s2)nc2ncccn12 returned GDH-TPI counter-1 inactive, UGM FP inh inactive, FadD28 FP inh inactive, Mtb hypoxia inh inactive, Rv3671c protease inactive, Mtb FBA inh 28.4, Mtb FBA inh conf 107.9 and GDH-TPI counter-2 81.7.
For CCOC(=O)C1=C(C)NC(C)=C(C(=O)OC)C1c1cccc(Cl)c1Cl (centres undefined) the results were GDH-TPI counter-1 inactive, UGM FP inh inactive, FadD28 FP inh inactive, Rv3671c protease inactive, Mtb FBA inh 41, Mtb FBA inh conf inactive, GDH-TPI counter-2 inactive and GDH-TPI DR inactive.
Screening CCCOC(=O)C1NC(=O)N2C1SC(C)(C)C2C(=O)OCCC (centres undefined) returned Mtb hypoxia inh inactive.
Screening CC(=NNC(=S)Nc1c(C)cccc1C)c1ccc(O)cc1 returned Mtb hypoxia inh inactive.
CN1CCN(C(=O)C2Cc3c(-c4ccc5c(c4)OCO5)ccnc3O2)CC1 (centres undefined) was read as GDH-TPI counter-1 inactive, FadD28 FP inh inactive, Mtb FBA inh 40.2, Mtb FBA inh conf inactive, GDH-TPI counter-2 inactive and GDH-TPI DR 3.08.
For CC(=NNc1ccccc1[N+](=O)[O-])c1ccccc1O the results were Mtb hypoxia inh inactive.
For COc1ccccc1Oc1coc2c(CN3CCN(C)CC3)c(O)ccc2c1=O the results were GDH-TPI counter-1 inactive, UGM FP inh inactive, FadD28 FP inh inactive, Mtb hypoxia inh inactive, Rv3671c protease inactive, Mtb FBA inh 80.4, Mtb FBA inh conf 90.6 and GDH-TPI counter-2 72.7.
C=C(C)C(=O)Nc1cccc(C2=NOC3(C2)CC(C(N)=O)N(C(=O)C=CC)C3)c1 (centres undefined) was read as Mtb hypoxia inh inactive.
For CSC1=NC(NCCCO)c2c(sc3c2CC(C)(C)OC3)N1 (centres undefined) the results were GDH-TPI counter-1 inactive, UGM FP inh inactive, FadD28 FP inh inactive, Mtb hypoxia inh inactive, Rv3671c protease inactive, Mtb FBA inh 28, Mtb FBA inh conf 107 and GDH-TPI counter-2 92.
For Cc1cc(OCC(=O)NCCCN2CCCC2=O)c2c(C)cc(=O)oc2c1 the results were GDH-TPI counter-1 inactive, UGM FP inh inactive, FadD28 FP inh inactive, Mtb hypoxia inh inactive, Rv3671c protease inactive, Mtb FBA inh 103, Mtb FBA inh conf inactive and GDH-TPI counter-2 inactive.
`COc1cc(C=Nn2nnnc2N)ccc1O` gave Mtb hypoxia inh inactive.
COc1ccc(N2CC(NS(=O)(=O)c3cccnc3)CC2=O)cc1OC (centres undefined) was read as GDH-TPI counter-1 inactive, UGM FP inh inactive, FadD28 FP inh inactive, Mtb hypoxia inh inactive, Rv3671c protease inactive, Mtb FBA inh 29.6, Mtb FBA inh conf 106.2 and GDH-TPI counter-2 76.9.
`CCOC(=O)NN=Cc1c(C)c(C(=O)c2ccc(F)cc2)n2ccccc12` gave Mtb hypoxia inh inactive.
`CCc1cc(=O)oc2cc(OCC(=O)N3CCC[C@H]3C(=O)O)ccc12` gave GDH-TPI counter-1 inactive, UGM FP inh inactive, FadD28 FP inh inactive, Rv3671c protease inactive, Mtb FBA inh 35, Mtb FBA inh conf active and GDH-TPI counter-2 active.
For COc1ccc(C(=O)C2CC[C@](C)(C(=O)O)C2(C)C)cc1 (some centres undefined) the results were Mtb hypoxia inh inactive.
COc1c(C=NNC(=O)[C@H]2C[C@@H]2c2ccccc2)c(CCN(C)C(C)=O)cc2c1OCO2 was read as Mtb hypoxia inh inactive.
`O=C(Nc1ccccn1)c1ccc(Br)c(S(=O)(=O)N2CCCC2)c1` gave GDH-TPI counter-1 inactive, UGM FP inh inactive, FadD28 FP inh inactive, Mtb hypoxia inh inactive, Rv3671c protease inactive and Mtb FBA inh inactive.
For Cc1nn(-c2ccccc2)c2nc(-c3cccs3)cc(C(=O)NN)c12 the results were GDH-TPI counter-1 inactive, UGM FP inh inactive, FadD28 FP inh inactive, Mtb hypoxia inh inactive, Rv3671c protease inactive and Mtb FBA inh inactive.
COc1cc(C=NNC(=O)C(=O)NCc2ccco2)cc(Cl)c1O was read as Mtb hypoxia inh inactive.
Screening COc1ccc(C=NNC(=O)CNS(=O)(=O)c2ccccc2)cc1 returned Mtb hypoxia inh inactive.
O=C1c2ccccc2C(=O)N1c1nc2nccc(-c3ccccc3)n2n1 was read as GDH-TPI counter-1 inactive, UGM FP inh inactive, FadD28 FP inh inactive, Mtb hypoxia inh inactive, Rv3671c protease inactive, Mtb FBA inh 32.4, Mtb FBA inh conf 31.3 and GDH-TPI counter-2 35.3.
`Cc1ccc(C=NN2CCN(Cc3cccc4ccccc34)CC2)s1` gave Mtb hypoxia inh inactive.
For N#CC(c1nc2ccccc2nc1N1CCCC1)S(=O)(=O)c1ccccc1 (centres undefined) the results were GDH-TPI counter-1 inactive, UGM FP inh inactive, FadD28 FP inh inactive, Mtb hypoxia inh inactive, Rv3671c protease inactive, Mtb FBA inh 106, Mtb FBA inh conf active and GDH-TPI counter-2 182.
O=C(NCCCN1CCOCC1)c1cc2c([nH]c3ccccc32)c(-c2cccc(Br)c2)n1 was read as GDH-TPI counter-1 inactive, UGM FP inh inactive, FadD28 FP inh inactive, Rv3671c protease inactive and Mtb FBA inh inactive.
